According to PubChem BioAssay AID1159580 (chemical genetic matrix, 2015):
Where “and” joins values, the source holds several entries; their conditions need not be identical. Identical values can stand only once. The whole screen tested about 5,500 compounds, of which about 2,000 (36%) were called active. About 18% were inconclusive and are not listed. Rule as the data show it: active = normalized growth mostly below about 0.91 (no sharp cut-off); inconclusive = no clear call, values can overlap the other calls; inactive = mostly above about 0.92. Some of the results follow.

Test: chemical genetic growth profiling, strain panel (AID 1159580);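 also: tested at 20 µM; growth read once vehicle control cultures reached saturation at 30 °C; 1 = growth at the plate median or of vehicle wells; lower values mean less growth of the strain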
Settings: S. cerevisiae deletion strains, growth OD

Measured: normalized growth

CN(C)[C@@H]1C(=O)C(C(N)=O)=C(O)[C@@]2(O)C(=O)C3=C(O)c4c(O)cccc4[C@@](C)(O)[C@H]3[C@H](O)[C@@H]12
inactive: locus YAL013W, strain DEP1, active compounds read low 1.01 | locus YAL021C, strain ccr4, active compounds read low 1.02 | locus YAL026C, strain drs2, active compounds read low 1.01 | locus YAL030W, strain snc1, active compounds read low 1 | locus YBL061C, strain skt5, active compounds read low 1.02 | locus YBR009C, strain hhf1, active compounds read low 1.01 | locus YBR021W, strain FUR4, active compounds read low 0.99 | locus YBR023C, strain chs3, active compounds read low 1.02 | locus YBR171W, strain sec66, active compounds read low 1.02 | locus YBR229C, strain ROT2, active compounds read low 1 | locus YBR231C, strain swc5, active compounds read low 0.991 | locus YBR279W, strain paf1, active compounds read low 1.02 | locus YCL011C, strain gbp2, active compounds read low 1.01 | locus YCL016C, strain dcc1, active compounds read low 1.01 | locus YCL029C, strain bik1, active compounds read low 0.998 | locus YCL061C, strain MRC1, active compounds read low 1.01 | locus YCL069W, strain vba3, active compounds read low 1.02 | locus YCR088W, strain abp1, active compounds read low 1.02 | locus YDL005C, strain med2, active compounds read low 1.02 | locus YDL035C, strain GPR1, active compounds read low 1 | locus YDL040C, strain nat1, active compounds read low 1.03 | locus YDL074C, strain BRE1, active compounds read low 1.01 | locus YDL101C, strain DUN1, active compounds read low 1.01 | locus YDL134C, strain PPH21, active compounds read low 0.995 | locus YDL185W, strain tfp1, active compounds read low 0.988 | locus YDL192W, strain arf1, active compounds read low 0.998 | locus YDR001C, strain nth1, active compounds read low 1.02 | locus YDR069C, strain doa4, active compounds read low 1 | locus YDR101C, strain arx1, active compounds read low 1.01 | locus YDR137W, strain rgp1, active compounds read low 0.975 | locus YDR150W, strain NUM1, active compounds read low 1.01 | locus YDR159W, strain sac3, active compounds read low 1.05 | locus YDR162C, strain NBP2, active compounds read low 0.992 | locus YDR195W, strain ref2 1.01 | locus YDR297W, strain sur2, active compounds read low 1.02 | locus YDR318W, strain mcm21, active compounds read low 0.999 | locus YDR334W, strain swr1, active compounds read low 1.01 | locus YDR335W, strain msn5, active compounds read low 1.02 | locus YDR388W, active compounds read low 1 | locus YDR392W, strain spt3, active compounds read low 1.02 | locus YDR502C, strain sam2, active compounds read low 0.994 | locus YEL003W, strain gim4, active compounds read low 1.01 | locus YEL037C, strain rad23, active compounds read low 1.02 | locus YEL061C, strain CIN8 (second series), active compounds read low 1.01 | locus YEL061C, strain CIN8, active compounds read low 1 | locus YER015W, strain faa2, active compounds read low 1.01 | locus YER016W, strain bim1, active compounds read low 1 | locus YER110C, active compounds read low 1 | locus YER111C, strain swi4, active compounds read low 1.01 | locus YER155C, strain BEM2 (second series), active compounds read low 0.995 | locus YER155C, strain BEM2, active compounds read low 1.01 | locus YER167W, strain BCK2, active compounds read low 1.01 | locus YFR010W, strain ubp6, active compounds read low 1 | locus YGL078C, strain dbp3, active compounds read low 0.984 | locus YGL086W, strain mad1, active compounds read low 0.982 | locus YGL167C, strain pmr1, active compounds read low 1.01 | locus YGL173C, strain kem1, active compounds read low 1 | locus YGL227W, strain vid30, active compounds read low 1.04 | locus YGL240W, strain doc1, active compounds read low 1.01 | locus YGL248W, strain PDE1, active compounds read low 1 | locus YGL253W, strain hxk2, active compounds read low 1.02 | locus YGR078C, strain PAC10, active compounds read low 1 | locus YGR135W, strain pre9, active compounds read low 0.987 | locus YGR252W, strain gcn5, active compounds read low 0.967 | locus YHR013C, strain ard1, active compounds read low 1 | locus YHR027C, strain rpn1, active compounds read low 1.02 | locus YHR030C, strain SLT2, active compounds read low 1 and 0.979 | locus YHR079C, strain IRE1 (second series), active compounds read low 0.992 | locus YHR079C, strain IRE1, active compounds read low 0.98 | locus YHR094C, strain hxt1, active compounds read low 0.999 | locus YHR129C, strain ARP1, active compounds read low 1.01 | locus YHR142W, strain chs7, active compounds read low 1.05 | locus YHR200W, strain rpn10, active compounds read low 1 | locus YIL066C, strain RNR3, active compounds read low 1 | locus YIL073C, strain SPO22, active compounds read low 1.02 | locus YIL125W, strain kgd1, active compounds read low 0.998 | locus YIR030C, strain dcg1, active compounds read low 0.997 | locus YJL092W, strain hpr5, active compounds read low 1.02 | locus YJL095W, strain BCK1 (second series), active compounds read low 1.02 | locus YJL095W, strain BCK1, active compounds read low 0.987 and 0.979 | locus YJL115W, strain asf1, active compounds read low 1.03 | locus YJL129C, strain trk1, active compounds read low 1.05 | locus YJL134W, strain LCB3, active compounds read low 1.01 | locus YJL154C, strain vps35, active compounds read low 1.04 | locus YJL164C, strain tpk1, active compounds read low 0.997 | locus YJL166W, strain qcr8, active compounds read low 1.03 | locus YJL168C, strain set2, active compounds read low 0.998 | locus YJL187C, strain SWE1 (second series), active compounds read low 1.01 | locus YJR043C, strain POL32, active compounds read low 0.992 | locus YJR066W, strain TOR1, active compounds read low 0.928
